Screening data as filed in PubChem.
Sampled rows, rich in hits. Any-hit rate of the full collection: about 5.8%.
MCF10A rerep – induces DNA re-replication in MCF 10a normal breast cells; MCF 10A DNA re-replication, Hoechst nuclear intensity, 48 h; Potency, µM (series often up to 46.1 µM), without a hit: top-dose activity, positive = re-replication, usual class: activators; 2.9% of 350,000 active; further: % of control where 0% means no effect; nearly all actives have a fitted effect of over 50% in size
PINK1 modulator – modulators of PINK1 expression; PINK1 immunofluorescence, high-content cytometry, 24 h; Potency, µM (top dose mostly 76.6 µM), without a hit: at the highest dose activation (PINK1 increase), most hits filed as activators; 0.2% of 410,000 active; AID 624263; active means well fitted activation curve with a large enough effect; inconclusive means small, poorly fitted or top-dose-only effect; cell line not stated here; further: % of control where 0% means no effect; nearly all actives have a fitted effect of over 65% in size
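Stable cell line, 250 cells/well, 12 h attachment; compounds pinned at 5 concentrations, 24 h; CCCP control. Fixed with nuclear dye, primary antibodies 12 h at 10 degrees C, secondary plus cell stain; laser-scanning cytometer read.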
12-LOX inh – inhibitors of human 12S-lipoxygenase ALOX12; P18054; purified 12hLO, xylenol orange hydroperoxide absorbance; Potency, µM (top dose mostly 108 µM), for inactives: at the highest dose activity change, negative = inhibition, actives largely listed as inhibitors; 1.1% of 580,000 active; further: on the % scale 0 is the no-effect control and ±100 the full control effect
Target sequence (P18054 whole entry, looked up): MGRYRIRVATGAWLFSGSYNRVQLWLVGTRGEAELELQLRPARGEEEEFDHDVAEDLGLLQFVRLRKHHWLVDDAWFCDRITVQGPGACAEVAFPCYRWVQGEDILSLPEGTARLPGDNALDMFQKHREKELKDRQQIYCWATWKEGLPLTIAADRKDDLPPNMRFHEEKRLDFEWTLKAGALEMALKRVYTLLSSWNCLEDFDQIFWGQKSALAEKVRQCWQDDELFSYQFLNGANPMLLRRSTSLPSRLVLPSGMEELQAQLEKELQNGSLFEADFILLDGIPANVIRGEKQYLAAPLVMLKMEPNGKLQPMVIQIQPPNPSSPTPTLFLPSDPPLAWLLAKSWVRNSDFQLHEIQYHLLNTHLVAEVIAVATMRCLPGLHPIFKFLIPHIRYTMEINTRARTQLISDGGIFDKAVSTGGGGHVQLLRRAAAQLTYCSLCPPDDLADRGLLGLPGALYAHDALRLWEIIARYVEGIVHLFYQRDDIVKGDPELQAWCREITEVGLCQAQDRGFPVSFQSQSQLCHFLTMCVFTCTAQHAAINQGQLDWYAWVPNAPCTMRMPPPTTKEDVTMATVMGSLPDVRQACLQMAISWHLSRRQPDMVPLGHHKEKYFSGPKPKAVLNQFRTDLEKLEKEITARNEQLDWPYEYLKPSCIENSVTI
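Hydroperoxide product was detected by ferrous iron/xylenol orange as the 573 to 405 nm absorbance ratio. Arachidonic acid at 40 uM (final) was turned over for 30 min at room temperature by 150 nM human 12hLO, pH 7.0 Hepes buffer, after 15 min compound preincubation.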
KB-V1 MDR tox – KB-V1 MDR subline cytotoxicity. 3.4% of 400,000 active. KB-V1 MDR cells viability, CellTiter-Glo, 72 h. Potency, µM (doses to about 46.1 µM), hits mostly cytotoxic; further: on the % scale 0 is the no-effect control and ±100 the full control effect; nearly all actives have a fitted effect of over 60% in size
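Drug-selected KB-V1 cells, grown in DMEM lacking phenol red with 10% FBS, receive compound titrations; after three days at 37 degrees C, surviving cell ATP is quantified by CellTiter-Glo luminescence and responses normalized and curve-fitted.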
SW480 rerep – DNA re-replication induction in SW480 cells | SW480 DNA re-replication, Hoechst DNA content imaging, 48 h | Potency, µM (top dose mostly 46.1 µM), without a hit: at the highest dose re-replication activation, actives largely listed as activators | 1.8% of 340,000 active | AID 624297; further: % of control where 0% means no effect; nearly all actives have a fitted effect of over 55% in size
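250 cells/well; 23 nL cpd via pin tool; 48 hr, 37 C, 5% CO2; Hoechst 40 min; imager read of total nuclear intensity, ex 405/em 500-530 nm.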
KB-3-1 tox – KB-3-1 parental cell cytotoxicity. KB-3-1 viability, CellTiter-Glo ATP luminescence, 72 h. Potency, µM (top dose mostly 46.1 µM), hits mostly cytotoxic. 1.4% of 400,000 active. AID 1347075; further: on the % scale 0 is the no-effect control and ±100 the full control effect; nearly all actives have a fitted effect of over 60% in size
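KB-3-1 cells, DMEM (no phenol red) + 10% FBS; compound by pin transfer, 72 h, 37 °C. Readout: CellTiter-Glo luminescence after 10 min. Data normalized, curve-fitted.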
* marks the source's active call; other numbers are inactive results; i = inactive; ? = inconclusive; nt = no result shown; [ ] = remark or other dose. Unless noted, the call rests on the fitted dose curve; in most records, active means well fitted curve in the direction sought with a large enough effect; inconclusive means small, poorly fitted or top-dose-only effect, or another doubt; inactive means no such curve, though single readings can be large; an effect the other way counts as inactive or inconclusive. Potency means the concentration at half of the fitted maximal effect.

SMILES | MCF10A rerep | PINK1 modulator | 12-LOX inh | KB-V1 MDR tox | SW480 rerep | KB-3-1 tox
CSCCC(NS(=O)(=O)c1ccc(Cl)cc1)C(=O)OCC(=O)c1c(C)[nH]c2ccccc12 (stereo unspecified) | 11.6µM* | ? | ? | 14.6µM* | 16.9% | ?
O=C1/C(=C/c2ccc(F)cc2)Oc2cc(OC(=O)N3CCOCC3)ccc21 | -2.6% | 17.9% | 100.0% | i | -7.3% | i
CCNc1ncnc2sc3c(c12)CCN(S(=O)(=O)c1ccccc1)C3 | nt | nt | 5.5% | nt | nt | nt
Clc1cc(Br)ccc1OCCCn1ccnc1 | 15.5% | -2.1% | ? | 20.6µM* | 1.1% | ?
O=C(NCc1ccccc1F)C1CCCN(C(=O)NC2CCCCC2)C1 (stereo unspecified) | 12.2% | 1.2% | -7.0% | 20.6µM* | -1.6% | i
COc1ccc(CN2C(=O)[C@H]3Cc4c([nH]c5ccccc45)C(C)(C)N3C2=O)cc1 | 9.2µM* | 4.9% | -11.4% | ? | -3.6% | ?
COc1ccc(Nc2nc(N3CCCC3)nc3ccccc23)c(OC)c1 | 18.4µM* | nt | -12.9% | ? | ? | i
COc1ccccc1NS(=O)(=O)c1cccc(C(=O)N/N=C/c2ccc([N+](=O)[O-])o2)c1 | 20.6µM* | ? | -13.9% | ? | 13µM* | ?
C[N+](C)(C)CCOC(=O)C1(c2ccccc2)CCCC1 | -2.5% | -1.4% | 154.4% | i | 1.9% | i
C1CCN(Cc2nnnn2C2CCCC2)CC1 | -10.2% | 5.1%[38.3 µM] | 19.4% | i | -3.9% | i
CC(C)CNC(=S)NC(=O)c1ccc(F)cc1 | 18.7% | -0.6% | 35.5µM* | i | 3.6% | i
O=C(N/N=C/c1cc(Cl)cc(Cl)c1O)c1ccncc1 | ? | 2.6% | -14.7% | ? | ? | ?
CC(=O)c1c(C)oc2ccc(N(C(=O)Oc3ccccc3)S(=O)(=O)c3ccccc3)cc12 | nt | 0.2% | -8.0% | nt | nt | nt
Cc1cc(NC(=O)CSc2nnc(-c3ccoc3C)o2)no1 | 23.6% | 3.1%[38.3 µM] | 0.0% | i | 20.6µM* | i
O=C(NCC(c1ccco1)N1CCCCC1)c1cccc(NS(=O)(=O)c2ccc(Br)cc2)c1 (stereo unspecified) | 18.4µM* | -0.2% | ? | ? | 3.9% | i
Cc1cc(O)c(C(C)C)cc1C1(c2cc(C(C)C)c(O)cc2C)OC(=O)c2ccccc21 | 9.2µM* | -1.0% | ? | ? | ? | ?
C=C1C(C(=O)Nc2cccc(SC)c2)C1C(=O)Nc1cccc(SC)c1 (stereo unspecified) | nt | nt | -28.7% | nt | nt | nt
CCOc1ccc(NCc2nnc(SCc3ccccc3Cl)n2-c2ccccc2)cc1 | ? | 22.0%[38.3 µM] | 0.0% | 20.6µM* | 20.3% | i
CC1CCC(C(=O)Nc2ccc(Br)cc2)CC1 (stereo unspecified) | nt | nt | 15.3% | nt | nt | nt
Nc1nc2c(-c3ccc(Br)cc3)nnn2c2ccccc12 | 5.17µM* | 5.6% | 5.2% | i | 10.3µM* | i
COc1cc(/C=N/O)ccc1OC(C)C | nt | nt | 12.5% | nt | nt | nt
CC(O)(CS(=O)(=O)Cc1ccc(Cl)cc1)C(=O)Nc1cccc(C(F)(F)F)c1 (stereo unspecified) | -18.8% | 10.3%[38.3 µM] | 3.16µM* | i | -1.3% | i
CCC(C)NC(=O)c1ccc2c(c1)N=C(C)c1cc(C)ccc1S2 (stereo unspecified) | nt | 4.6% | 0.0% | i | nt | 5.17µM*
O=C(O)COc1ccccc1/C=N/NC(=O)c1cc(-c2ccccc2)nc2ccccc12 | -4.3% | -1.4% | -82.8% | i | -44.3% | i
CCOc1ccc(C(C)=O)cc1CN(C)CC(=O)Nc1ccc(Cl)cc1 | nt | nt | -21.2% | nt | nt | nt
